According to PubChem BioAssay AID2242 (National Center for Advancing Translational Sciences (NCATS), 2010):
Screen size: about 200,000 compounds; about 720 (0.36%) were called active. Not shown: some 8% with an inconclusive outcome. The call rests on the fitted dose curve; in most records, active means well fitted activation curve with a large enough effect; inconclusive means small, poorly fitted or top-dose-only effect, or effect the other way, or another doubt; inactive means flat fitted curve, though single readings scatter. The list shows a part of the results.

Molecular target: Lysosomal alpha-glucosidase (Homo sapiens) (UniProt P10253)
Experiment: qHTS Assay for Activators of Human alpha-Glucosidase as a Potential Chaperone Treatment of Pompe Disease; further: nearly all actives have a fitted effect of over 80% in size
Conditions: purified enzyme, 4-MU-alpha-glucoside fluorescence, 20 min; series mostly up to 76.9 µM
In short: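 Compounds titrated up to 77 uM against 4 nM enzyme and 400 uM methylumbelliferyl substrate at room temperature, 20 min, pH 5.0. Basic stop, then 4-methylumbelliferone fluorescence (365/440 nm) normalized to no-enzyme and enzyme controls; Hill-equation AC50.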
Potency means the concentration at half of the fitted maximal effect.

Potency, active:
COc1ccc(-c2cc3ccc(OCc4nn[nH]n4)cc3oc2=O)cc1 35.5 µM, c1ccc2c(c1)NC1(CCCC1)n1c-2nc2ccccc21 31.6 µM, Cc1cc(N2CCOCC2)nc2ccc(NC(=O)CCC(=O)N3CCCCC3)cc12 35.5 µM, CN(C)C(=O)COc1ccc2cc(-c3ccccc3)c(=O)oc2c1 35.5 µM, O=c1c(-c2nnc(SCc3ccc(Cl)cc3Cl)o2)cccn1Cc1ccccc1 35.5 µM, COC(=O)c1nc2nc(-c3cccs3)cc(C(F)(F)F)n2n1 35.5 µM, O=C(NCc1cccs1)c1cc2c(s1)-c1ccccc1OC2 39.8 µM, CN(C)CCNC(=O)c1cc2c(s1)-c1ccccc1OC2 6.31 µM, COC(=O)c1ccc(-c2ncc(-c3cccc4ccccc34)o2)cc1 28.2 µM, Cc1cc(-c2ccc(C(=O)O)s2)cnc1N 28.2 µM, O=C(COC(=O)c1ccccc1Nc1ccccc1)NCc1ccccc1Cl 28.2 µM, CCCCNS(=O)(=O)c1ccc2nc(-c3cccs3)cc(C(=O)NCC(OC)OC)c2c1 25.1 µM, COc1cc2cc(C(N)=O)c(N)nc2cc1OC 35.5 µM, COc1ccccc1N1CCN(C(=O)c2c(-c3ccccc3)noc2C)CC1 35.5 µM, CCNC(=O)/C(C#N)=C/c1c(N2CCOCC2)nc2ccccn2c1=O 28.2 µM, O=c1cc(CN2CCN(S(=O)(=O)c3ccc4c(c3)OCCO4)CC2)c2ccc(O)cc2o1 28.2 µM, O=c1cc(CN2CCN(S(=O)(=O)/C=C/c3ccccc3)CC2)c2ccc(O)cc2o1 35.5 µM, O=c1[nH]c(=O)c2nc(-c3ccc(Cl)cc3)cnc2[nH]1 28.2 µM, CCN1c2ccccc2-c2nc3ccccc3n2C1c1ccccn1 (stereo not given) 31.6 µM, c1ccc(CN2c3ccccc3-c3nc4ccccc4n3C2c2ccccn2)cc1 (stereo not given) 28.2 µM, CCOCC(=O)Nc1ccc(-c2cn3cccnc3n2)cc1 35.5 µM, CC(=O)Nc1ccc(-c2cn3cccnc3n2)cc1 28.2 µM, COCC(=O)Nc1ccc(-c2cn3cccnc3n2)cc1 35.5 µM, CCOCC(=O)Nc1cc(-c2cn3cccnc3n2)ccc1C 35.5 µM, CCCCCC(=O)Nc1ccc(-c2cn3cccnc3n2)cc1 35.5 µM, Cc1onc(-c2ccccc2Cl)c1C(=O)Nc1cccc(-c2nc3ncccn3c2C)c1 35.5 µM, Cc1onc(-c2ccccc2Cl)c1C(=O)Nc1ccc(-c2cn3cccnc3n2)cc1 35.5 µM, CC(C)(O[C@@H]1O[C@H](CO)[C@@H](O)[C@H](O)[C@H]1O)[C@H]1Cc2cc3ccc(=O)oc3cc2O1 35.5 µM, O=C(Oc1ccc2c3c(c(=O)oc2c1)CCC3)c1ccco1 35.5 µM, O=C(Oc1ccc2c3c(c(=O)oc2c1)CCCC3)c1ccco1 35.5 µM, O=C(Oc1cc2oc(=O)c3c(c2cc1Cl)CCCC3)c1ccco1 10 µM, CC(C)c1cc(NCC2CCCO2)n2c(nc3ccccc32)c1C#N (stereo not given) 35.5 µM, CCCc1cc(NCC2CCCO2)n2c(nc3ccccc32)c1C#N (stereo not given) 35.5 µM, COc1ccc2cc3cc(C(=O)NCCCN4CCOCC4)oc3nc2c1 35.5 µM, CCN1CCN(CCCNC(=O)c2cc3cc4ccc(OC)cc4nc3o2)CC1 35.5 µM, CCCSc1nc2sc3c(c2c(=O)[nH]1)CCN(Cc1ccccc1)C3 31.6 µM, COC(=O)c1ccncc1N 35.5 µM, COC(=O)c1sc2ccccc2c1N 39.8 µM, COC(=O)c1sc2cnccc2c1N 35.5 µM, Cc1ccc(-n2c(N)c(S(=O)(=O)c3ccccc3)c3nc4ccccc4nc32)cc1 25.1 µM, Cc1ccc(S(=O)(=O)c2c(N)n(CCCO)c3nc4ccccc4nc23)cc1 35.5 µM, Cc1ccc(S(=O)(=O)c2c(N)n(CC3CCOC3)c3nc4ccccc4nc23)cc1 (stereo not given) 35.5 µM, Cc1cccc(S(=O)(=O)c2c(N)n(-c3ccccc3)c3nc4ccccc4nc23)c1 35.5 µM, Cc1ccc(S(=O)(=O)c2c(N)n(C)c3nc4ccccc4nc23)cc1 25.1 µM, Nc1c(S(=O)(=O)c2ccccc2)c2nc3ccccc3nc2n1C1CC1 28.2 µM, Nc1c(S(=O)(=O)c2ccccc2)c2nc3ccccc3nc2n1CCN1CCOCC1 39.8 µM, Nc1c(S(=O)(=O)c2ccccc2)c2nc3ccccc3nc2n1Cc1ccco1 28.2 µM, COCCCn1c(=NC(=O)c2ccccc2)c(C#N)cc2c(=O)n3cccc(C)c3nc21 39.8 µM, COCCCn1c(=NC(=O)c2ccncc2)c(C#N)cc2c(=O)n3cccc(C)c3nc21 35.5 µM, Cc1cccn2c(=O)c3cc(C#N)c(=NC(=O)c4ccncc4)n(CCCOC(C)C)c3nc12 35.5 µM, CCC1OC2(C)OC(=N)C1(C#N)C(C#N)(C#N)C2c1ccccc1 (stereo not given) 35.5 µM, CCC12OC(=N)C(C#N)(C1C)C(C#N)(C#N)C(c1ccccc1)O2 (stereo not given) 39.8 µM, CC(=O)Nc1ccc(S(=O)(=O)C(C#N)c2nc3ccccc3nc2NCCO)cc1 (stereo not given) 35.5 µM, CC(=O)Nc1ccc(S(=O)(=O)C(C#N)c2nc3ccccc3nc2NCCCO)cc1 (stereo not given) 31.6 µM, Cc1ccc(S(=O)(=O)NC(C(=O)Oc2ccc3c(C)c(Cl)c(=O)oc3c2)c2ccccc2)cc1 (stereo not given) 28.2 µM, Cc1ccc(S(=O)(=O)NC(C(=O)Oc2ccc3ccc(=O)oc3c2)c2ccccc2)cc1 (stereo not given) 35.5 µM, Cc1ccc(S(=O)(=O)NC(C(=O)Oc2cc3oc(=O)cc(C)c3cc2Cl)C(C)C)cc1 (stereo not given) 31.6 µM, O=C(Oc1ccc2ccc(=O)oc2c1)C1CCCCC1 35.5 µM, CC(C)(C)OC(=O)NCCC(=O)Oc1ccc2ccc(=O)oc2c1 35.5 µM, CC(NC(=O)OC(C)(C)C)C(=O)Oc1ccc2ccc(=O)oc2c1 (stereo not given) 31.6 µM, CCOC(=O)CCc1c(C)c2ccc(O)cc2oc1=O 35.5 µM, Cc1c(CCC(=O)O)c(=O)oc2cc(O)ccc12 35.5 µM, Cc1cccc(C(=O)N=c2c(C#N)cc3c(=O)n4cccc(C)c4nc3n2Cc2ccco2)c1 35.5 µM, Cc1ccccc1C(=O)N=c1c(C#N)cc2c(=O)n3cccc(C)c3nc2n1Cc1ccco1 35.5 µM, Fc1ccc(N2N=C(c3cccs3)CC2c2ccco2)c(F)c1 (stereo not given) 31.6 µM, Clc1ccc(N2N=C(c3cccs3)CC2c2ccco2)cc1 (stereo not given) 35.5 µM, O=c1oc2ccccc2c2c1SC(C(F)(F)F)C2 (stereo not given) 31.6 µM, NS(=O)(=O)c1ccc(N2N=C(c3ccc(Br)cc3)CC2c2ccc(F)cc2)cc1 (stereo not given) 31.6 µM, NS(=O)(=O)c1ccc(N2N=C(c3ccccc3)CC2c2ccccc2)cc1 (stereo not given) 31.6 µM, O=S(=O)(O)c1ccc(N2N=C(c3ccccc3)CC2c2ccccc2)cc1 (stereo not given) 35.5 µM, COc1ccc(C2CC(c3ccccc3)=NN2c2ccc(Cl)c(C(=O)O)c2)cc1 (stereo not given) 28.2 µM, NS(=O)(=O)c1ccc(N2N=C(c3ccccc3)CC2c2cccc(F)c2)cc1 (stereo not given) 35.5 µM, CCc1ccc(C2=NN(c3ccc(S(N)(=O)=O)cc3)C(c3ccc(F)cc3)C2)cc1 (stereo not given) 31.6 µM, COc1ccc(C2CC(c3ccccc3)=NN2c2ccc(S(N)(=O)=O)cc2)cc1OC (stereo not given) 31.6 µM, NS(=O)(=O)c1ccc(N2N=C(c3ccccc3)CC2c2ccc(F)cc2)cc1 (stereo not given) 31.6 µM
